{
  "source": "PubChem BioAssay (Tox21)",
  "note": "Inconclusive results are not listed. Unmarked numbers belong to inactive results. Unless noted, calls follow the shape of the full dose curve. % is scaled to controls: 0 for no effect and ±100 for the full control effect.",
  "data": [
    {"test": "qHTS assay to identify small molecule agonists of the NFkB signaling pathway (AID 1159509; active = well fitted curve in the direction sought with a large enough effect in the signal ratio in the repeat runs, not every such curve was filed as active; the % refers to the signal ratio)", "details": "NFkB-bla ME-180 cells, beta-lactamase FRET ratio, 5 h; series mostly up to 61 µM; activation: at the top concentration", "how_it_was_run": "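Readout: FRET fluorescence, 405 nm excitation, 460/530 nm emission; beta-lactamase expression disrupts FRET. Cells: ME-180 stably carrying NF-kB-driven bla reporter. Compound exposure 5 hr, 37 C, 5% CO2.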", "units": {"activation": "%"}, "values": [
      {"smiles": "COC[C@H](c1ccc(C(F)(F)F)cc1)N1CCN(C2(C)CCN(C(=O)c3c(C)ncnc3C)CC2)C[C@H]1C", "activation": 0.998},
      {"smiles": "COCCOC(=O)CC#N", "activation": -0.173},
      {"smiles": "CN(C)CCOC(c1ccc(Cl)cc1)c1ccccn1", "note": "(centres undefined)", "activation": -0.742},
      {"smiles": "CCCCCCOC(=O)c1ccccc1O", "activation": 1.24},
      {"smiles": "CCC(=O)/C=C/c1ccc(OC)cc1", "activation": -0.162}
    ]},
    {"test": "qHTS assay to identify small molecule agonists of the NFkB signaling pathway - cell viability counter screen (AID 1159515); also: nearly all actives have a fitted effect of over 55% in size", "details": "NFkB-bla ME-180 viability, CellTiter-Glo luminescence, 5 h; series mostly up to 61 µM; activity, negative = cytotoxic: at the top concentration", "how_it_was_run": "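ME-180 NFkB-bla cells, 2,000/well; overnight attach; compound 5 hr, 37 C/5% CO2; LiveBLAzer substrate 1.5 hr RT; then CellTiter-Glo in same wells, 30 min RT, luminescence read.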", "values": [
      {"smiles": "Cc1ccc(N)cc1[N+](=O)[O-]", "activity, negative = cytotoxic": "-0.0289% [at 78.8 µM]"},
      {"smiles": "C=CCOCC(O)CS(=O)(=O)O", "note": "(centres undefined)", "activity, negative = cytotoxic": "-4.16% [at 78.8 µM]"},
      {"smiles": "COc1cccc(OC)c1", "activity, negative = cytotoxic": "-1.39%"},
      {"smiles": "CCC(C(=O)NC(N)=O)c1ccccc1", "note": "(centres undefined)", "activity, negative = cytotoxic": "2.02%"},
      {"smiles": "CC(=O)NC(Cc1ccccc1)C(=O)O", "note": "(centres undefined)", "activity, negative = cytotoxic": "12%"},
      {"smiles": "CC(C)[C@H](N)C(=O)OCCOCn1cnc2c(=O)[nH]c(N)nc21", "activity, negative = cytotoxic": "4.28%"},
      {"smiles": "CCCCc1ccc(N)cc1", "activity, negative = cytotoxic": "-8.72%"},
      {"smiles": "CCCCCCCCCCCCCCC", "activity, negative = cytotoxic": "7.18%"},
      {"smiles": "CCCCCC[C@@H](CCC)C(=O)O", "activity, negative = cytotoxic": "7.64%"},
      {"smiles": "O=C(O)Cc1cc(I)c(Oc2cc(I)c(O)c(I)c2)c(I)c1", "activity, negative = cytotoxic": "-0.285%"},
      {"smiles": "C=C(C)C(=O)NCCC[N+](C)(C)C", "activity, negative = cytotoxic": "7.01%"},
      {"smiles": "CC(=O)OC(C)(C)C", "activity, negative = cytotoxic": "11.8%"},
      {"smiles": "C=C(C)C1CC=C(C)C(O)C1", "note": "(centres undefined)", "activity, negative = cytotoxic": "12.1% [at 78.8 µM]"},
      {"smiles": "CCCCCCCCCCCCCCCCCCOCC(O)CO", "note": "(centres undefined)", "activity, negative = cytotoxic": "-6.57%"},
      {"smiles": "O=C(O)/C=C/c1ccc(Cn2ccnc2)cc1", "activity, negative = cytotoxic": "-30.8%"},
      {"smiles": "CC(=O)CCc1ccc(O)cc1", "activity, negative = cytotoxic": "3.9%"},
      {"smiles": "C1CCCCCCCCCCC1", "activity, negative = cytotoxic": "-0.151% [at 28.5 µM]"},
      {"smiles": "COC(=O)CCCCCCCCC(=O)OC", "activity, negative = cytotoxic": "0.605% [at 78.8 µM]"},
      {"smiles": "OCC(O)[C@@H](O)[C@H](O)[C@H](O)CO[C@H]1O[C@H](CO)[C@@H](O)[C@H](O)[C@H]1O", "note": "(some centres undefined)", "activity, negative = cytotoxic": "14.1%"},
      {"smiles": "CC(C)(C)C(=O)/C=C/c1ccc(Cl)cc1", "activity, negative = cytotoxic": "11.8%"},
      {"smiles": "COC(=O)[C@H]1[C@H]2C[C@@H]3c4[nH]c5cc(OC)ccc5c4CCN3C[C@H]2C[C@@H](OC(=O)COc2ccc(OC)cc2)[C@@H]1OC", "activity, negative = cytotoxic": "-5.91%"},
      {"smiles": "CCCCOCC(C)OCC(C)O", "note": "(centres undefined)", "activity, negative = cytotoxic": "-4.52% [at 78.8 µM]"},
      {"smiles": "CC(C)(C)OC(=O)N1C[C@@H](F)C[C@H]1C(=O)O", "activity, negative = cytotoxic": "-1.12% [at 78.8 µM]"},
      {"smiles": "NC(=O)c1ncn([C@@H]2O[C@H](CO)[C@@H](O)[C@H]2O)c1N", "activity, negative = cytotoxic": "-13.6%"},
      {"smiles": "CC(C)c1ccc2oc3nc(N)c(C(=O)O)cc3c(=O)c2c1", "activity, negative = cytotoxic": "-7.43%"},
      {"smiles": "C/C=C1\\C(=O)C[C@H]2[C@@H]3CCC4=CC(=O)CC[C@]4(C)[C@H]3CC[C@]12C", "activity, negative = cytotoxic": "-3.91%"},
      {"smiles": "Cc1nc(-c2ccc(OCC(C)C)c(C#N)c2)sc1C(=O)O", "activity, negative = cytotoxic": "6.56%"},
      {"smiles": "Fc1ccccc1-c1ccccc1", "activity, negative = cytotoxic": "2.22% [at 78.8 µM]"},
      {"smiles": "Nc1nc2c(ncn2CCC(CO)CO)c(=O)[nH]1", "activity, negative = cytotoxic": "-2.08%"},
      {"smiles": "CCCCCCCCN(C)CCCCCCCC", "activity, negative = cytotoxic": "10.2% [at 78.8 µM]"},
      {"smiles": "FC(F)(F)C(F)(F)C(F)(F)C(F)(F)C(F)(F)C(F)(F)C(F)(F)C(F)(F)C(F)(F)C(F)(F)F", "activity, negative = cytotoxic": "0.724% [at 6.95 µM]"},
      {"smiles": "CCC(=O)Nc1cccc(N)c1", "activity, negative = cytotoxic": "-1.08%"},
      {"smiles": "COC[C@H](c1ccc(C(F)(F)F)cc1)N1CCN(C2(C)CCN(C(=O)c3c(C)ncnc3C)CC2)C[C@H]1C", "activity, negative = cytotoxic": "-14.7%"},
      {"smiles": "COCCOC(=O)CC#N", "activity, negative = cytotoxic": "-0.356%"},
      {"smiles": "CN(C)CCOC(c1ccc(Cl)cc1)c1ccccn1", "note": "(centres undefined)", "activity, negative = cytotoxic": "0.0626%"},
      {"smiles": "CCCCCCOC(=O)c1ccccc1O", "activity, negative = cytotoxic": "0.857%"},
      {"smiles": "CCC(=O)/C=C/c1ccc(OC)cc1", "activity, negative = cytotoxic": "15.3%"}
    ]},
    {"test": "qHTS assay to identify small molecule agonists of the endoplasmic reticulum stress response signaling pathway (AID 1159516; active = well fitted activation curve with a large enough effect in the signal ratio in the repeat runs, not every such curve was filed as active; the % refers to the signal ratio)", "details": "ESRE-bla HeLa, ER stress beta-lactamase reporter, 5 h; series mostly up to 61 µM; activation: at the top concentration", "how_it_was_run": "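HeLa ESRE-bla reporter line; cpd 5 h, 37 C/5% CO2; LiveBLAzer B/G FRET substrate 2 h RT; ex 405, em 460/530 nm.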", "values": [
      {"smiles": "Cc1ccc(N)cc1[N+](=O)[O-]", "activation": "-2.99% [at 78.8 µM]"},
      {"smiles": "C=CCOCC(O)CS(=O)(=O)O", "note": "(centres undefined)", "activation": "-3.29% [at 78.8 µM]"},
      {"smiles": "COc1cccc(OC)c1", "activation": "-6.28%"},
      {"smiles": "CCC(C(=O)NC(N)=O)c1ccccc1", "note": "(centres undefined)", "activation": "6.27%"},
      {"smiles": "CC(=O)NC(Cc1ccccc1)C(=O)O", "note": "(centres undefined)", "activation": "-0.519%"},
      {"smiles": "CC(C)[C@H](N)C(=O)OCCOCn1cnc2c(=O)[nH]c(N)nc21", "activation": "4.02%"},
      {"smiles": "CCCCc1ccc(N)cc1", "activation": "-3.95%"},
      {"smiles": "CCCCCCCCCCCCCCC", "activation": "0.409%"},
      {"smiles": "CCCCCC[C@@H](CCC)C(=O)O", "activation": "8.89%"},
      {"smiles": "O=C(O)Cc1cc(I)c(Oc2cc(I)c(O)c(I)c2)c(I)c1", "activation": "-5.45%"},
      {"smiles": "C=C(C)C(=O)NCCC[N+](C)(C)C", "activation": "-0.248%"},
      {"smiles": "CC(=O)OC(C)(C)C", "activation": "2.27%"},
      {"smiles": "C=C(C)C1CC=C(C)C(O)C1", "note": "(centres undefined)", "activation": "2.06% [at 78.8 µM]"},
      {"smiles": "CCCCCCCCCCCCCCCCCCOCC(O)CO", "note": "(centres undefined)", "activation": "-0.908%"},
      {"smiles": "O=C(O)/C=C/c1ccc(Cn2ccnc2)cc1", "activation": "0.632%"},
      {"smiles": "CC(=O)CCc1ccc(O)cc1", "activation": "1.71%"},
      {"smiles": "C1CCCCCCCCCCC1", "activation": "-0.0379% [at 28.5 µM]"},
      {"smiles": "COC(=O)CCCCCCCCC(=O)OC", "activation": "0.127% [at 78.8 µM]"},
      {"smiles": "OCC(O)[C@@H](O)[C@H](O)[C@H](O)CO[C@H]1O[C@H](CO)[C@@H](O)[C@H](O)[C@H]1O", "note": "(some centres undefined)", "activation": "-0.584%"},
      {"smiles": "CC(C)(C)C(=O)/C=C/c1ccc(Cl)cc1", "activation": "-4.56%"},
      {"smiles": "COC(=O)[C@H]1[C@H]2C[C@@H]3c4[nH]c5cc(OC)ccc5c4CCN3C[C@H]2C[C@@H](OC(=O)COc2ccc(OC)cc2)[C@@H]1OC", "activation": "3.69%"},
      {"smiles": "CCCCOCC(C)OCC(C)O", "note": "(centres undefined)", "activation": "-4.08% [at 78.8 µM]"},
      {"smiles": "CC(C)(C)OC(=O)N1C[C@@H](F)C[C@H]1C(=O)O", "activation": "-0.234% [at 78.8 µM]"},
      {"smiles": "NC(=O)c1ncn([C@@H]2O[C@H](CO)[C@@H](O)[C@H]2O)c1N", "activation": "5.49%"},
      {"smiles": "CC(C)c1ccc2oc3nc(N)c(C(=O)O)cc3c(=O)c2c1", "activation": "-3.07%"},
      {"smiles": "C/C=C1\\C(=O)C[C@H]2[C@@H]3CCC4=CC(=O)CC[C@]4(C)[C@H]3CC[C@]12C", "activation": "-7.63%"},
      {"smiles": "Cc1nc(-c2ccc(OCC(C)C)c(C#N)c2)sc1C(=O)O", "activation": "-3.57%"},
      {"smiles": "Fc1ccccc1-c1ccccc1", "activation": "-0.161% [at 78.8 µM]"},
      {"smiles": "Nc1nc2c(ncn2CCC(CO)CO)c(=O)[nH]1", "activation": "0.408%"},
      {"smiles": "CCCCCCCCN(C)CCCCCCCC", "activation": "-1.12% [at 78.8 µM]"},
      {"smiles": "FC(F)(F)C(F)(F)C(F)(F)C(F)(F)C(F)(F)C(F)(F)C(F)(F)C(F)(F)C(F)(F)C(F)(F)F", "activation": "-9% [at 6.95 µM]"},
      {"smiles": "CCC(=O)Nc1cccc(N)c1", "activation": "0.0276%"},
      {"smiles": "COC[C@H](c1ccc(C(F)(F)F)cc1)N1CCN(C2(C)CCN(C(=O)c3c(C)ncnc3C)CC2)C[C@H]1C", "activation": "4.43%"},
      {"smiles": "COCCOC(=O)CC#N", "activation": "1.92%"},
      {"smiles": "CN(C)CCOC(c1ccc(Cl)cc1)c1ccccn1", "note": "(centres undefined)", "activation": "-0.0155%"},
      {"smiles": "CCCCCCOC(=O)c1ccccc1O", "activation": "1.02%"},
      {"smiles": "CCC(=O)/C=C/c1ccc(OC)cc1", "activation": "-6.85%"}
    ]}
  ]
}
